# Results published in PubChem BioAssay (Tox21).
# Results filed as inconclusive are left out. Entries that show only a call come without a potency. Unmarked numbers belong to inactive results. Calls of active or inactive are those of the source. Unless noted, calls follow the shape of the dose curve; as a rule, active = well fitted curve in the direction sought with a large enough effect in the repeat runs; inconclusive = weak or mixed curves; inactive = no such curve, though single readings can be large; an effect the other way counts as inactive or inconclusive.
# Columns and labels:
# [1] = qHTS assay to identify small molecule antagonists of the retinoid-related orphan receptor gamma (ROR-gamma) signaling pathway - cell viability counter screen (AID 1159520); also: nearly all actives have a fitted effect of over 50% in size
# Procedure, shortened: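 Tet-on ROR gamma CHO cells (1,000/well) were plated 4 hr, given compounds in DMSO for 2 hr at 37 C, then induced with 1 uM final doxycycline for 16 hr. Viability was read as ATP by CellTiter-Glo luminescence after 30 min.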
# [2] = molecular target: Nuclear receptor ROR-gamma (Homo sapiens) (UniProt P51449); experiment: qHTS assay to identify small molecule antagonists of the retinoid-related orphan receptor gamma (ROR-gamma) signaling pathway (AID 1159521; also: nearly all actives have a fitted effect of over 50% in size; also: potency is read from the fitted curve at half-maximal effect)
# Procedure, shortened: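 Readout: ONE-Glo luciferase luminescence, 30 min at room temperature. System: Tet-on RORγ CHO, RORE-LUC. Sequence: compound 2 h, doxycycline 1 uM final, 16 h at 37 C.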
# [3] = qHTS assay to identify small molecule agonists of the AP-1 signaling pathway - cell viability counter screen (AID 1159525; calls by dose curve; also: nearly all actives have a fitted effect of over 55% in size)
# Procedure, shortened: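 ME-180 AP-1-bla, 2500 cells/well, Opti-MEM + 0.5% dialyzed FBS; overnight 37 °C; cpd 15-pt titration, 5 h 37 °C; CellTiter-Glo 30 min RT; luminescence read; normalised to TOAB and DMSO controls.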
# [4] = qHTS assay to identify small molecule agonists of the AP-1 signaling pathway (AID 1159526; calls by dose curve)
# [5] = molecular target: Retinoic acid receptor RXR-alpha (Homo sapiens) (UniProt P19793); experiment: qHTS assay to identify small molecule agonists of the RXR signaling pathway (AID 1159527; calls by dose curve; also: nearly all actives have a fitted effect of over 35% in size; also: potency is read from the fitted curve at half-maximal effect)
# Chain of Retinoic acid receptor RXR-alpha (Homo sapiens) (P19793 whole entry, looked up): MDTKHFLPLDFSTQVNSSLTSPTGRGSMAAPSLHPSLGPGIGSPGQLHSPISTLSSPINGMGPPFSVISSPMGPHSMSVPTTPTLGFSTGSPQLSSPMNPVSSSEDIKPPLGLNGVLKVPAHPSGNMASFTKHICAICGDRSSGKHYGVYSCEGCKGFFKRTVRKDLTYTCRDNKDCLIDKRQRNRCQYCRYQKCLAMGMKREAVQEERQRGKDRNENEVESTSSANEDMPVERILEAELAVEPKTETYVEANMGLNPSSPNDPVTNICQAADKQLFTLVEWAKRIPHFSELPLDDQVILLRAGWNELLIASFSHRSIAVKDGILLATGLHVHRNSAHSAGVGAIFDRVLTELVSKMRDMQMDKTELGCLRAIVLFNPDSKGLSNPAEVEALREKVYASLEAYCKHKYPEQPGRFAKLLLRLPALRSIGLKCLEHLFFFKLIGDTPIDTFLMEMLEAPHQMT
# Procedure, shortened: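 Reporter activation is measured as beta-lactamase activity via FRET substrate cleavage (emission 460/530 nm) in HEK 293T cells expressing an RXR-alpha-driven bla construct, following 16 hr compound exposure at 37 C.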
# [6] = qHTS assay to identify small molecule agonists of the RXR signaling pathway - cell viability counter screen (AID 1159529); also: series mostly up to about 77 µM; nearly all actives have a fitted effect of over 50% in size
# Procedure, shortened: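 Tox21 10K compounds were tested for cytotoxicity against GeneBLAzer RXR-alpha HEK 293T cells grown in 2% charcoal-stripped FBS. Exposure lasted 16 hr at 37 C, 5% CO2; viability read by CellTiter-Glo luminescence.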
# [7] = qHTS assay to identify small molecule antagonists of the retinoid acid receptor (RAR) signaling pathway - cell viability counter screen (AID 1159551); also: nearly all actives have a fitted effect of over 35% in size
# Procedure, shortened: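 Retinol-stimulated (1 uM final) C3RL4 cells, compound 6 h, 37 C; readout CellTiter-Glo luminescence (ATP) after 30 min RT incubation.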
# [8] = qHTS assay to identify small molecule antagonists of the retinoic acid receptor (RAR) signaling pathway (AID 1159552; also: nearly all actives have a fitted effect of over 50% in size)
# Procedure, shortened: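 Overnight-plated C3RL4 reporter cells get compound, then retinol to 1 uM final; plates sit 6 hr at 37 C, 5% CO2. A luciferase reagent is added and light output recorded after 30 min at room temperature.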
# [9] = qHTS assay to identify small molecule antagonists of the peroxisome proliferator-activated receptor delta (PPARd) signaling pathway - cell viability counter screen (AID 743213); also: nearly all actives have a fitted effect of over 50% in size
# Procedure, shortened: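 Same-well viability: cells pre-incubated 5 h, dosed with compound plus 300 nM L165041, kept 17 h at 37 C, FRET substrate 2 h RT, then CellTiter-Glo 30 min RT and luminescence.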
# [10] = molecular target: Peroxisome proliferator-activated receptor delta (Homo sapiens) (UniProt Q03181); experiment: qHTS assay to identify small molecule antagonists of the peroxisome proliferator-activated receptor delta (PPARd) signaling pathway (AID 743215; active = well fitted inhibition curve with a large enough effect in the signal ratio in the repeat runs, not every such curve was filed as active; the % refers to the signal ratio;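 also: cells stimulated with agonist L165041 at 300 nM final during compound exposure; series mostly up to about 62 µM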)
# Chain of Peroxisome proliferator-activated receptor delta (Homo sapiens) (Q03181 whole entry, looked up): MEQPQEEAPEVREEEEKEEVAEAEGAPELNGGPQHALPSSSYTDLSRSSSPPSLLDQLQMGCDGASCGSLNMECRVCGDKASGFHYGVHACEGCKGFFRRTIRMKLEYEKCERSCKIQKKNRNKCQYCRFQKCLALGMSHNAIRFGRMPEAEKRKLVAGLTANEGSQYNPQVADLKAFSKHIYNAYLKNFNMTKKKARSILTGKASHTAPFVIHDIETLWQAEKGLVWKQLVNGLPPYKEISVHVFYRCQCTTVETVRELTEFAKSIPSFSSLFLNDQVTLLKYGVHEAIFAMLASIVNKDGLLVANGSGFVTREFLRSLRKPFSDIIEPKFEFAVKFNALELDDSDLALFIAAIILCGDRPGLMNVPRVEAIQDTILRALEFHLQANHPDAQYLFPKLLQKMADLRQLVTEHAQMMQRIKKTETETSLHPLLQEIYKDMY
# Procedure, shortened: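 HEK293H UAS-bla, PPARd; agonist L165041 300 nM final with cpd in DMSO; 37 C 17 h; FRET substrate, RT 2 h; fluorescence intensity.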
# [11] = qHTS assay to identify small molecule agonists of the farnesoid-X-receptor (FXR) signaling pathway - cell viability counter screen (AID 743218); also: nearly all actives have a fitted effect of over 45% in size
# Procedure, shortened: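 Parallel cytotoxicity test: compound-treated (16 h, 37 C) HEK 293T FXR-bla reporter cells were lysed with CellTiter-Glo and luminescence recorded.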
# [12] = molecular target: Bile acid receptor (Homo sapiens) (UniProt Q96RI1); experiment: qHTS assay to identify small molecule agonists of the farnesoid-X-receptor (FXR) signaling pathway (AID 743220; active = well fitted activation curve with a large enough effect in the signal ratio in the repeat runs, not every such curve was filed as active; the % refers to the signal ratio)
# Chain of Bile acid receptor (Homo sapiens) (Q96RI1 whole entry, looked up): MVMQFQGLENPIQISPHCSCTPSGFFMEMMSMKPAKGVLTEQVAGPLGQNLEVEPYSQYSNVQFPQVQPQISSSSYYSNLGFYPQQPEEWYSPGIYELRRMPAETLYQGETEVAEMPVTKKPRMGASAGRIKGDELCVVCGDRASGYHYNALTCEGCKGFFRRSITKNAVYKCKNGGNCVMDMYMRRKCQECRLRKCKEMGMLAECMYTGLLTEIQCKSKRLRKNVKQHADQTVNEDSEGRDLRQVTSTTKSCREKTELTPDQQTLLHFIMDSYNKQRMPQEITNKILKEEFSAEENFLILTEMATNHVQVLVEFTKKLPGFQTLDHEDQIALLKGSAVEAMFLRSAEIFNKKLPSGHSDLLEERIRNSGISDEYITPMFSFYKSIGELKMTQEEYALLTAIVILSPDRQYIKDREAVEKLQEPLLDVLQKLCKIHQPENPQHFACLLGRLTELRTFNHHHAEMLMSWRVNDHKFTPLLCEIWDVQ
# Procedure, shortened: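 Beta-lactamase reporter under UAS control in GeneBLAzer FXR HEK 293T cells (5000/well) measured with LiveBLAzer FRET substrate after 2 h at room temperature. Compound exposure lasted 16 h at 37C.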
# [13] = molecular target: Vitamin D3 receptor (Homo sapiens) (UniProt P11473); experiment: qHTS assay to identify small molecule agonists of the vitamin D receptor (VDR) signaling pathway (AID 743222; calls by dose curve)
# Chain of Vitamin D3 receptor (Homo sapiens) (P11473 whole entry, looked up): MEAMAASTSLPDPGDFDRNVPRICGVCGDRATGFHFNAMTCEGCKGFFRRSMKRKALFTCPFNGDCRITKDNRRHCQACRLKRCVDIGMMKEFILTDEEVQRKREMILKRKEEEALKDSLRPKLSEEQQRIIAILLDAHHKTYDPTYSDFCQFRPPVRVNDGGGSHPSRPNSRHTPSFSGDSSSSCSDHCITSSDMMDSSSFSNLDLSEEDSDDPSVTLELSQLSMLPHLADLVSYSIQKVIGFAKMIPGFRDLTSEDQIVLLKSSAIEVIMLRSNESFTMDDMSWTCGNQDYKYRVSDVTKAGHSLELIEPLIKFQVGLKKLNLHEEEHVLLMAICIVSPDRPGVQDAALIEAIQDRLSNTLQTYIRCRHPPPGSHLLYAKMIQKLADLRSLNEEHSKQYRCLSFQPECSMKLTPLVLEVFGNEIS
# Procedure, shortened: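 In VDR-bla cells, compound-induced beta-lactamase expression is quantified by FRET substrate fluorescence. Treatment lasts 16 h at 37C; substrate develops 2 h at room temperature.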
# [14] = molecular target: Vitamin D3 receptor (Homo sapiens) (UniProt P11473); experiment: qHTS assay to identify small molecule antagonists of the vitamin D receptor (VDR) signaling pathway (AID 743223; active = well fitted inhibition curve with a large enough effect in the signal ratio in the repeat runs, not every such curve was filed as active; the % refers to the signal ratio)
# Procedure, shortened: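 After VDR-bla cells are plated and left 4 h at 37C, DMSO-dissolved compounds and 3 nM (final) calcitriol agonist are added. Incubation continues 16 h at 37C; FRET beta-lactamase substrate then develops 2 h at room temperature.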
# [15] = qHTS assay to identify small molecule agonists of the vitamin D receptor (VDR) signaling pathway - cell viability counter screen (AID 743224)
# Procedure, shortened: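 Plated VDR-bla cells (4 h, 37C) received compound, incubated 16 h, then LiveBLAzer substrate 2 h RT; CellTiter-Glo added afterwards, luminescence read at 30 min.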
# [16] = qHTS assay to identify small molecule antagonists of the vitamin D receptor (VDR) signaling pathway - cell viability counter screen (AID 743225); also: nearly all actives have a fitted effect of over 50% in size
# Procedure, shortened: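 Cytotoxicity toward the VDR-bla HEK 293T line was scored by ATP-based CellTiter-Glo luminescence, read in the wells already used for the beta-lactamase readout after 16 h compound treatment under 3 nM 1-alpha,25-dihydroxyvitamin D3 stimulation.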
# [17] = qHTS assay to identify small molecule antagonists of the estrogen related receptor (ERR) signaling pathway - cell viability counter screen (AID 1224818);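 also: series mostly up to about 46 µM; viability measured after 17.5 h of compound exposure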
# Procedure, shortened: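 After a 6 h pre-incubation, ERR cells were dosed by pin tool with compounds, positive/negative controls or DMSO alone. Following 17.5 h at 37 C and 30 min with CellTiter-Fluor, fluorescence was recorded.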
# [18] = molecular target: Bile acid receptor (Homo sapiens) (UniProt Q96RI1); experiment: qHTS assay to identify small molecule antagonists of the farnesoid-X-receptor (FXR) signaling pathway (AID 743217; active = well fitted inhibition curve with a large enough effect in the signal ratio in the repeat runs, not every such curve was filed as active; the % refers to the signal ratio)
# Procedure, shortened: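 GeneBLAzer FXR-UAS-bla HEK 293T, CDCA-stimulated (50 uM final). Compound treatment 16 h, 37 °C. Detection: beta-lactamase cleavage of B/G FRET substrate, fluorescence.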
# [19] = qHTS assay to identify small molecule antagonists of the farnesoid-X-receptor (FXR) signaling pathway - cell viability counter screen (AID 743221; active = well fitted cell-killing curve with a large enough effect in the repeat runs, not every such curve was filed as active; also: nearly all actives have a fitted effect of over 50% in size)
# Procedure, shortened: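 CellTiter-Glo, 30 min RT, luminescence; same wells as the LiveBLAzer FRET read. Cells: FXR-UAS-bla HEK 293T. Treatment: compound with chenodeoxycholic acid 50 uM final, 16 h at 37 C.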
smiles,measurement,setting,value
O=C1CCC(=O)N1,Potency,[1],inactive
same,Potency,[2],inactive
same,Potency,[3],inactive
same,Potency,[4],inactive
same,Potency,[5],inactive
same,Potency,[6],inactive
same,Potency,[7],inactive
CSc1ccc(O)cc1C,Potency,[1],inactive
same,Potency,[2],43.3 µM (active)
C/C(=N\[Si](C)(C)C)O[Si](C)(C)C,Potency,[1],inactive
same,Potency,[2],inactive
same,Potency,[3],inactive
same,Potency,[4],inactive
same,Potency,[5],inactive
same,Potency,[6],inactive
same,Potency,[7],inactive
C/C=C/C(=O)C1=C(C)C=CCC1(C)C,Potency,[1],inactive
same,Potency,[2],inactive
same,Potency,[3],inactive
same,Potency,[4],inactive
same,Potency,[5],inactive
same,Potency,[6],inactive
same,Potency,[7],inactive
COc1cc(OC)nc(NC(=O)NS(=O)(=O)Nc2ccccc2C(=O)N(C)C)n1,Potency,[1],inactive
same,Potency,[2],inactive
same,Potency,[3],inactive
same,Potency,[4],inactive
same,Potency,[5],inactive
same,Potency,[6],inactive
same,Potency,[7],inactive
CC/C=C(\C)C=O,Potency,[1],inactive
same,Potency,[2],inactive
same,Potency,[3],inactive
same,Potency,[4],inactive
same,Potency,[5],inactive
same,Potency,[6],inactive
same,Potency,[7],inactive
Nc1cc([N+](=O)[O-])ccc1Cl,Potency,[1],inactive
same,Potency,[2],inactive
same,Potency,[3],inactive
same,Potency,[4],inactive
same,Potency,[5],inactive
same,Potency,[6],inactive
same,Potency,[7],inactive
CC1CCC(C(C)(C)O)CC1 (stereo unspecified),Potency,[1],inactive
same,Potency,[2],inactive
same,Potency,[3],inactive
same,Potency,[4],inactive
same,Potency,[5],inactive
same,Potency,[6],inactive
same,Potency,[7],inactive
c1ccc2c(c1)-c1ccc3ccc4cccc5cc-2c1c3c45,Potency,[1],inactive
same,Potency,[2],inactive
same,Potency,[3],inactive
O=C(NCc1ncc(C(F)(F)F)cc1Cl)c1c(Cl)cccc1Cl,Potency,[1],inactive
same,Potency,[2],12.2 µM (active)
same,Potency,[3],inactive
same,Potency,[4],inactive
CCN(CCC#N)c1ccc(N=Nc2ccc([N+](=O)[O-])cc2)cc1,Potency,[1],inactive
same,Potency,[2],inactive
same,Potency,[3],inactive
same,Potency,[4],inactive
same,Potency,[5],inactive
same,Potency,[6],inactive
same,Potency,[8],inactive
CC(C)=CCC[C@H](C)CC=O,Potency,[1],inactive
same,Potency,[2],inactive
same,Potency,[3],inactive
same,Potency,[4],inactive
same,Potency,[5],inactive
same,Potency,[6],inactive
C=C1CC[C@H]2O[C@]2(C)CC[C@@H]2[C@@H]1CC2(C)C,Potency,[1],inactive
same,Potency,[2],inactive
same,Potency,[3],inactive
same,Potency,[4],inactive
same,Potency,[5],inactive
same,Potency,[6],inactive
same,Potency,[7],inactive
[Cl][Sc]([Cl])[Cl],Potency,[1],inactive
same,Potency,[2],inactive
same,Potency,[3],inactive
same,Potency,[4],inactive
same,Potency,[5],inactive
same,Potency,[6],inactive
same,Potency,[7],inactive
NC(=O)c1ccccc1Cl,Potency,[1],inactive
same,Potency,[2],inactive
same,Potency,[3],inactive
same,Potency,[4],inactive
same,Potency,[5],inactive
same,Potency,[6],inactive
same,Potency,[7],inactive
Nc1ccc(F)c([N+](=O)[O-])c1,Potency,[1],inactive
same,Potency,[2],inactive
same,Potency,[3],inactive
same,Potency,[4],inactive
same,Potency,[5],inactive
same,Potency,[6],inactive
same,Potency,[7],inactive
CC(C)(C)c1cc(CCC(=O)OCCSCCOC(=O)CCc2cc(C(C)(C)C)c(O)c(C(C)(C)C)c2)cc(C(C)(C)C)c1O,Potency,[1],inactive
same,Potency,[2],inactive
same,Potency,[3],inactive
same,Potency,[4],inactive
same,Potency,[5],inactive
same,Potency,[6],inactive
same,Potency,[7],inactive
Clc1ccc2c(Cl)ccnc2c1,Potency,[1],inactive
same,Potency,[2],inactive
same,Potency,[3],inactive
same,Potency,[4],inactive
same,Potency,[5],inactive
same,Potency,[6],inactive
same,Potency,[7],inactive
same,Potency,[8],inactive
SC1CCCCC1,Potency,[9],inactive
same,Potency,[10],inactive
same,Potency,[11],inactive
same,outcome,[12],inactive
same,outcome,[13],inactive
same,Potency,[14],inactive
same,Potency,[15],inactive
same,Potency,[16],inactive
same,Potency,[1],inactive
same,Potency,[2],inactive
same,Potency,[3],inactive
same,Potency,[4],inactive
same,Potency,[5],inactive
same,Potency,[6],inactive
same,Potency,[7],inactive
Cn1ccnc1,Potency,[1],inactive
same,Potency,[2],inactive
same,Potency,[3],inactive
same,Potency,[4],inactive
same,Potency,[5],inactive
same,Potency,[6],inactive
same,Potency,[7],inactive
same,Potency,[17],inactive
CCOc1nc(F)cc2nc(S(=O)(=O)Nc3c(Cl)cccc3C(=O)OC)nn12,Potency,[1],inactive
same,Potency,[2],inactive
same,Potency,[3],inactive
same,Potency,[4],inactive
same,Potency,[5],inactive
same,Potency,[6],inactive
same,Potency,[8],inactive
O=c1[nH]cccc1O,Potency,[1],inactive
same,Potency,[2],inactive
same,Potency,[3],inactive
same,Potency,[4],inactive
same,Potency,[5],inactive
same,Potency,[6],inactive
same,Potency,[7],inactive
same,Potency,[8],inactive
CCC(=O)OC/C=C(\C)CCC=C(C)C,Potency,[1],inactive
same,Potency,[2],inactive
same,Potency,[3],inactive
same,Potency,[4],inactive
same,Potency,[5],inactive
same,Potency,[6],inactive
same,Potency,[7],inactive
C/C(=C\c1ccc(C(=O)O)cc1)c1ccc2c(c1)C(C)(C)CCC2(C)C,Potency,[1],inactive
same,Potency,[2],inactive
same,Potency,[3],inactive
same,Potency,[4],inactive
same,Potency,[5],0.952 µM (active)
same,Potency,[6],inactive
same,Potency,[7],inactive
same,Potency,[17],inactive
Nc1cccnc1N,Potency,[1],inactive
same,Potency,[2],inactive
same,Potency,[3],inactive
same,Potency,[4],inactive
same,Potency,[5],inactive
same,Potency,[6],inactive
same,Potency,[8],inactive
COc1c(Br)cc(Br)c(C)c1Br,Potency,[9],inactive
same,Potency,[18],inactive
same,Potency,[11],inactive
same,outcome,[12],inactive
same,Potency,[19],inactive
same,outcome,[13],inactive
same,Potency,[15],inactive
same,Potency,[16],inactive
same,Potency,[1],inactive
same,Potency,[2],inactive
same,Potency,[3],inactive
same,Potency,[4],inactive
same,Potency,[5],inactive
same,Potency,[6],inactive
same,Potency,[7],inactive
Cc1cccc2c1ccc1ccccc12,Potency,[1],inactive
same,Potency,[2],inactive
same,Potency,[3],inactive
same,Potency,[4],inactive
same,Potency,[5],inactive
same,Potency,[6],inactive
same,Potency,[8],inactive
CC(=O)CC(N)=O,Potency,[1],inactive
same,Potency,[2],inactive
same,Potency,[3],inactive
same,Potency,[4],inactive
same,Potency,[5],inactive
same,Potency,[6],inactive
same,Potency,[7],inactive
same,Potency,[8],inactive
CC(C)(C)C1=CC(=O)C(C(C)(C)C)=CC1=O,Potency,[1],inactive
same,Potency,[2],10.6 µM (active)
same,Potency,[3],inactive
same,Potency,[4],inactive
Nc1cc([N+](=O)[O-])cc(Cl)c1O,Potency,[1],inactive
same,Potency,[2],inactive
same,Potency,[3],inactive
same,Potency,[4],inactive
same,Potency,[5],inactive
same,Potency,[6],inactive
same,Potency,[7],inactive
same,Potency,[8],inactive
